Assay outcomes from PubChem BioAssay.
697 NFkB inh – lowers PMA/ionomycin-induced NF-kB signal in 697 B cells; 697 B-cell NF-kB luciferase reporter, 16 h; 330,000 tested, 0.33% active; inhibition, % at 4 µM; in the data active means inhibition above about 35%
NR2F2 inh – blocks human COUP-TFII nuclear receptor; P24468; inhibition, % at 8.6 µM; 370,000 tested, 0.7% active; HEK293T NGFI-A luciferase reporter, luminescence; AID 686940;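 active means inhibition above a per-plate cutoff, mean inhibition of test wells between control levels plus 3 SD, cut at about 38% in these data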;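 further: cells cotransfected with COUP-TFII expression vector driving the NGFI-A reporter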
Target sequence (P24468 whole entry, looked up): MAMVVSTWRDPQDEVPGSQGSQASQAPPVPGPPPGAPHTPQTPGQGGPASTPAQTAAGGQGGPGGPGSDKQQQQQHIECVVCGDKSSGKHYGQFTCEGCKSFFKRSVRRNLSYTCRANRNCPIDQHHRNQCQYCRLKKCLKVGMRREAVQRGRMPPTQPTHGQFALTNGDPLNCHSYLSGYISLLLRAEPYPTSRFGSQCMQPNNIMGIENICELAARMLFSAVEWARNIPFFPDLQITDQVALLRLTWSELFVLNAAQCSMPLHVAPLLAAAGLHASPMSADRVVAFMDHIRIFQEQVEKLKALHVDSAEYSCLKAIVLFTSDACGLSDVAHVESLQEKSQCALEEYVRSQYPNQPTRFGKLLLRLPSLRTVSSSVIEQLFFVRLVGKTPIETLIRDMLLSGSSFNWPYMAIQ
Gli-Sufu antag – antagonists of Gli-Sufu signaling | Sufu-KO-LIGHT fibroblasts, Gli luciferase reporter luminescence | inhibition, % at 5 µM | 340,000 tested, 0.74% active;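 active means inhibition above about 55%, limit read from the data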
Jurkat NFkB inh – inhibitors of the PMA/ionomycin-induced NF-kB reporter in Jurkat cells. AID 435003. 330,000 tested, 0.53% active. PMA/ionomycin-induced NF-kB luciferase reporter, luminescence. inhibition, % at 4 µM; in the data active means inhibition above about 50%
GalR3 antag – human GalR3 antagonism; O60755; HEK293 GalR3-CNG cAMP membrane potential fluorescence; galR3 body fused to GalR1 C-terminus; inhibition, % at 3 µM; 360,000 tested, 0.44% active; AID 651719;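 active means inhibition above the screen-wide average plus 3 SD, cut at about 13% in these data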;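 further: forskolin and galanin both at EC90 stimulate the cells; cAMP rise reported by CNG channel membrane potential dye signal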
697 NFkB conf – lowers PMA/ionomycin-induced NF-kB signal in 697 B cells; inhibition, % at 4 µM; shares compounds with 697 NFkB inh; 2,000 tested, 35% active; 697 B-cell NF-kB luciferase, 16 h; AID 449746; in the data active means inhibition mostly above about 28%, no sharp cut-off; inactive means mostly below about 22%
Of the large screens only hits and unclear results are named; the others gave an inactive call (follow-up assays come after a bar, where shown). Compounds with a hit are over-represented: about 2% of the library has one in this group of screens.

CCOC(=O)[C@]12CCCC3=C1N(CCC3)C(=O)[C@@H](CC(=O)NCCc1ccccc1OC)C2	none (no result: 697 NFkB inh, Gli-Sufu antag, Jurkat NFkB inh, GalR3 antag)
CCOC(=O)N1CCN(c2ncnc3c2[nH]c2ccc(OC)cc23)CC1	697 NFkB inh 37 | 697 NFkB conf 38
Fc1cccc(-c2cc3nc(-c4ccccc4)cc(N4CCC5(CC4)OCCO5)n3n2)c1	none
CCCOc1ccc(NC(=O)C(=O)NCCCn2ccnc2)cc1	697 NFkB inh 56 | 697 NFkB conf 53
CCCCCCCCOC(=O)c1c(CSC(=N)N)n(C)c2cc(Br)c(OC(C)=O)cc12	none
Cc1ccc(-c2nn3c(C)nnc3c3ccccc23)cc1S(=O)(=O)NCc1ccco1	697 NFkB inh 43 | 697 NFkB conf 43
COC(=O)[C@H](C(C)C)N(CCCc1cn(Cc2ccccc2)nn1)S(=O)(=O)c1ccccc1Br	none (no result: 697 NFkB inh, Gli-Sufu antag, Jurkat NFkB inh, GalR3 antag)
CCC[C@H]1[C@@H](NC(=O)c2cccc(N(C)C)c2)CC[C@@]23CCCN2C(=O)CCC[C@@H]13	none (no result: 697 NFkB inh, Gli-Sufu antag, Jurkat NFkB inh, GalR3 antag)
CCc1cccc(NC(=O)c2ccc(CNc3c(N4CCCC4)c(=O)c3=O)cc2)c1	697 NFkB inh 42 | 697 NFkB conf 33
COc1ccc(-c2cc3ccc(OC)cc3cn2)cc1	none | 697 NFkB conf inactive
Cc1ccc(S(=O)(=O)NC2CCCC2)cc1C	none
Cc1cc(C)c2nc(NC(=O)C3CSC4(C)CCC(=O)N34)sc2c1 (stereo not given)	697 NFkB inh 47 | 697 NFkB conf 45
Cc1ccccc1CC(=O)N1CCC(n2nnc3ncccc32)CC1	none (no result: 697 NFkB inh, Gli-Sufu antag, Jurkat NFkB inh, GalR3 antag)
Cc1ccc(-c2nn3c(C)nnc3c3ccccc23)cc1S(=O)(=O)N1CCN(CCO)CC1	697 NFkB inh 37 | 697 NFkB conf 37
O=C(O)c1ccc(N/N=C/c2cccc(C(F)(F)F)c2)cc1	none | 697 NFkB conf inactive
CCn1c2ccccc2c2cc(C=NNC(=O)c3ccoc3C)ccc21	none (no result: 697 NFkB inh, Gli-Sufu antag, Jurkat NFkB inh, GalR3 antag)
O=C(CCl)Nc1ccc(-c2ccccc2)cc1	none
CCN1Cc2nnn(Cc3ccccc3)c2-c2ccccc2S1(=O)=O	none (no result: 697 NFkB inh, Gli-Sufu antag, Jurkat NFkB inh, GalR3 antag)
Nc1c(-c2cccs2)cnc2c(-c3ccc(F)cc3)cnn12	none | 697 NFkB conf inactive
NS(=O)(=O)OCCCc1ccccc1	none
CCOc1cc2nc(-c3ccc(OC)c(OC)c3)nc(N3CCOCC3)c2cc1OC	697 NFkB inh 45 | 697 NFkB conf 38
Cn1c(=O)[nH]c(=O)c2c1nc(N1CCOCC1)n2CCc1ccccc1	697 NFkB inh 47 | 697 NFkB conf inactive
O=S1(=O)c2c(cccc2N2CCC[C@@H]2CO)O[C@H]2CCN1C2	none (no result: 697 NFkB inh, Gli-Sufu antag, Jurkat NFkB inh, GalR3 antag)
COc1ccc(NC(=O)C(=O)NCCCn2ccnc2)cc1	none
O=C(CSc1nnc(COc2ccccc2)n1-c1ccc(Cl)cc1)Nc1ccccc1-c1ccccc1	none (no result: 697 NFkB inh, Gli-Sufu antag, Jurkat NFkB inh, GalR3 antag)
CCn1c(COc2ccc(C)cc2)nnc1SCC(=O)Nc1ccc(C(=O)OC)cc1	none (no result: 697 NFkB inh, Gli-Sufu antag, Jurkat NFkB inh, GalR3 antag)
Cc1cc(C)cc(C(=O)OCCCN(C)C2CN(Cc3cn(Cc4ccccc4F)nn3)S(=O)(=O)C2)c1 (stereo not given)	none (no result: 697 NFkB inh, Gli-Sufu antag, Jurkat NFkB inh, GalR3 antag)
CCn1c(O)c(N=NC(=O)CNC(=O)Cc2ccccc2)c2ccccc21	none
COC(=O)C/C=C/[C@H](C)[C@@H](NC(=O)C(F)(F)F)c1ccccc1Br	none (no result: 697 NFkB inh, Gli-Sufu antag, Jurkat NFkB inh, GalR3 antag)
COc1cc(-c2nc(C(=O)NCC3CCCO3)cc3c2[nH]c2ccccc23)cc(OC)c1OC (stereo not given)	697 NFkB inh 36 | 697 NFkB conf 40
CNC(=O)COC(=O)c1cccnc1SC	697 NFkB inh 35 | 697 NFkB conf inactive
Cc1ccc(-c2nn3c(C)nnc3c3ccccc23)cc1S(=O)(=O)NC(C)(C)CO	697 NFkB inh 36 | 697 NFkB conf 61
COc1ccc2nc(NC(=O)Nc3cccc4ccccc34)sc2c1	none
COc1ccc(CC(=O)N2CCN(C(=O)Cc3ccc(OC)cc3)CC2)cc1	none
Nc1nn(-c2ccccc2)c(N)c1N=Nc1ccccc1F	none | 697 NFkB conf inactive
CC(C)N(c1ccccc1)c1ccc(NC(=O)CCl)cc1	697 NFkB inh 35 | 697 NFkB conf inactive
COc1ccc2nc(NC(=O)c3cccs3)sc2c1	none | 697 NFkB conf inactive
Cc1ccc(/C=C/c2nc3ccccc3s2)s1	none | 697 NFkB conf inactive
CCCCn1c2c(c(=N)c3ccccc31)CCC2	697 NFkB inh 44 | 697 NFkB conf 46
O=C(c1ccco1)N1CCN(c2ncnc3c2[nH]c2ccccc23)CC1	697 NFkB inh 36 (no result: NR2F2 inh, Gli-Sufu antag, GalR3 antag) | 697 NFkB conf inactive
